About 300 (0.14%) of roughly 220,000 compounds were called active. Many of the other results were omitted from the sample, so actives are more common in it than they were. Unmarked numbers belong to inactive results.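 The calls were made as follows: active = inhibition of at least 40%; inactive = inhibition below 40%.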
Each compound was assayed against Coagulation factor XI (Homo sapiens) (UniProt P03951) (assay: factor XIa enzyme inhibition, large library – biochemical, 1536-well, primary screen (AID 798;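 also: fluorescence of freed AMC excited at 355 nm; 0% = enzyme without compound and 100% = no enzyme blank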)). Settings: purified FXIa, Boc-Glu-Ala-Arg-AMC fluorogenic substrate; at 5 µM; stronger effect = higher value.
Chain of Coagulation factor XI (Homo sapiens) (P03951 19-387 limits assumed): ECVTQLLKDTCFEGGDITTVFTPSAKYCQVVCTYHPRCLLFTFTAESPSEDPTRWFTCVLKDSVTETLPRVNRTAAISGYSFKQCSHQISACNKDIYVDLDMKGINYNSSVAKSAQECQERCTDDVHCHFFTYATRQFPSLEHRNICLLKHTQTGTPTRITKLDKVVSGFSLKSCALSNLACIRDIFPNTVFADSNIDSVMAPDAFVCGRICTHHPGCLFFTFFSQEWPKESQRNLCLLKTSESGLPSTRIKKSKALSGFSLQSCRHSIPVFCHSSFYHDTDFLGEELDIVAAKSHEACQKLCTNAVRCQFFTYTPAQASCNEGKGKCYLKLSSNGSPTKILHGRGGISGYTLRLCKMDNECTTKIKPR
Chain of Coagulation factor XI (Homo sapiens) (P03951 388-625 limits assumed): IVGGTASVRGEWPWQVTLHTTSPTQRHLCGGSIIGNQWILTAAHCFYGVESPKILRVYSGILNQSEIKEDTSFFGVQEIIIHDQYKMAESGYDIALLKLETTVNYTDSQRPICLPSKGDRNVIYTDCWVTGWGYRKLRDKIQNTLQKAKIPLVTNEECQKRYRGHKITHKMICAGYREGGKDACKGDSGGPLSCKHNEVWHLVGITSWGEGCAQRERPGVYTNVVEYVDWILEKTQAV

Row | Structure (SMILES) | inhibition
1 | CC(C)c1ccc(-n2c(O)c(/C=N/N3CCOCC3)c(=O)[nH]c2=S)cc1 | -2.81%
2 | Cc1ccc(Cn2c(C)c3cnn(CC(=O)N4CCC5(CC4)OCCO5)c(=O)c3c2C)cc1 | -2.43%
3 | NCC(O)c1ccc(O)cc1 (stereo not given) | 47.9% (active)
4 | CCCCCn1c(=O)c(C(=O)NCc2ccccn2)c(O)c2ccccc21 | 4.5%
5 | CSc1ccc(C(=O)C2CCCN(Cc3ccn[nH]3)C2)cc1 (stereo not given) | 2.72%

— PubChem BioAssay AID798 (PCMD, 2007)
